Results published in PMC12820563, “FoxP3 forms a head-to-head dimer in vivo and stabilizes its multimerization on adjacent microsatellites”.
Whole data set: some 16,000 sequences, median “rpm ratio (pull-down/input)” near 0.5, cut for the highest 2% near 5.5. The full list was thinned out, with the highest values kept by preference.

Biological target: T1, MBP-FoxP3dN (Mus musculus, UniProt Q99JB6 188-423)
T1 sequence: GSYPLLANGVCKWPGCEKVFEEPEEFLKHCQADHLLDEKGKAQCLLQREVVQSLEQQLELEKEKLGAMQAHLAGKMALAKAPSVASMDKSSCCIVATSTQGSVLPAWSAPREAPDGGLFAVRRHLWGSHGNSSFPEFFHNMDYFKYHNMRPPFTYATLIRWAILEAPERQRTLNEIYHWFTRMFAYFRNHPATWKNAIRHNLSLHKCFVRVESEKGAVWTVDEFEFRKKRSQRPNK
Test: PD-seq (MBP pull-down with sequencing); 20 mM Tris-HCl pH 7.5, 100 mM NaCl, 1.5 mM MgCl2, 0.4 uM protein, 0.1 uM dsDNA library, 30 min, room temperature, amylose pull-down; high values mean tight binding
Conditions: protein: recombinant; tags: His6-MBP; chain copies: 2; dsDNA, one strand shown
Procedure, shortened: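 A degenerate double-stranded DNA library, filled in with Klenow, was added at 0.1 µM to 0.4 µM His6-MBP-tagged mouse FoxP3 or FoxP1 fragment lacking the N-terminus, expressed in E. coli. Incubation lasted 30 min at room temperature in Tris pH 7.5 buffer with NaCl and MgCl2, after which complexes were collected on amylose resin, washed three times, digested with proteinase K to free the DNA, barcoded by PCR and sequenced by Illumina. Binding is the pooled-replicate reads-per-million enrichment of pull-down over input.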

**Q.** With “GATGATTGTTCTCCCAGCTGATGAATTCAGGACCTCGAGTAAACAAATTTTCCTAATCTTTCTGTTCAAGCGCCATCTAC” as the sequence, how does the binding signal read?
**A.** 0.26 RPM ratio (pull-down/input)

**Q.** Which binding signal does the source give for “GATGATTGTTCTCCCAGCTGATGAATTAGTTTGTTCGAGTAAACAAATTTTCCTAATCTTTCTGTTCAAGCGCCATCTAC” here?
**A.** 6.22 RPM ratio (pull-down/input)

**Q.** “GATGATTGTTCTCCCAGCTGATGAATTGTTTGTCTCGAGTAAACAAATTTTCCTAATCTTTCTGTTCAAGCGCCATCTAC” was tested. Which binding signal did it give?
**A.** 7.63 RPM ratio (pull-down/input)

**Q.** How did the binding signal turn out when “GATGATTGTTCTCCCAGCTGATGAATTACGTACATCGAGTAAACAAATTTTCCTAATCTTTCTGTTCAAGCGCCATCTAC” was run?
**A.** 0.647 RPM ratio (pull-down/input)

**Q.** “GATGATTGTTCTCCCAGCTGATGAATTAGTGAATTCGAGTAAACAAATTTTCCTAATCTTTCTGTTCAAGCGCCATCTAC” was tested. Which binding signal did it give?
**A.** 0.976 RPM ratio (pull-down/input)

**Q.** With “GATGATTGTTCTCCCAGCTGATGAATTACTCCAGTCGAGTAAACAAATTTTCCTAATCTTTCTGTTCAAGCGCCATCTAC” as the sequence, how does the binding signal read?
**A.** 0.213 RPM ratio (pull-down/input)

**Q.** Which binding signal does the source give for “GATGATTGTTCTCCCAGCTGATGAATTGGCGAATTCGAGTAAACAAATTTTCCTAATCTTTCTGTTCAAGCGCCATCTAC” here?
**A.** 0.898 RPM ratio (pull-down/input)

**Q.** How did the binding signal turn out when “GATGATTGTTCTCCCAGCTGATGAATTGTCTTACTCGAGTAAACAAATTTTCCTAATCTTTCTGTTCAAGCGCCATCTAC” was run?
**A.** 0.469 RPM ratio (pull-down/input)

**Q.** How did the binding signal turn out when “GATGATTGTTCTCCCAGCTGATGAATTCTTTGTGTCGAGTAAACAAATTTTCCTAATCTTTCTGTTCAAGCGCCATCTAC” was run?
**A.** 0.573 RPM ratio (pull-down/input)

**Q.** With “GATGATTGTTCTCCCAGCTGATGAATTGATGACATCGAGTAAACAAATTTTCCTAATCTTTCTGTTCAAGCGCCATCTAC” as the sequence, how does the binding signal read?
**A.** 1.05 RPM ratio (pull-down/input)

**Q.** How did the binding signal turn out when “GATGATTGTTCTCCCAGCTGATGAATTAGCTGGCTCGAGTAAACAAATTTTCCTAATCTTTCTGTTCAAGCGCCATCTAC” was run?
**A.** 0.476 RPM ratio (pull-down/input)

**Q.** With “GATGATTGTTCTCCCAGCTGATGAATTTGCTTATTCGAGTAAACAAATTTTCCTAATCTTTCTGTTCAAGCGCCATCTAC” as the sequence, how does the binding signal read?
**A.** 6.84 RPM ratio (pull-down/input)

**Q.** For “GATGATTGTTCTCCCAGCTGATGAATTTGTCTACTCGAGTAAACAAATTTTCCTAATCTTTCTGTTCAAGCGCCATCTAC”, which binding signal is on record?
**A.** 5.77 RPM ratio (pull-down/input)

**Q.** “GATGATTGTTCTCCCAGCTGATGAATTCGTCAGGTCGAGTAAACAAATTTTCCTAATCTTTCTGTTCAAGCGCCATCTAC” was tested. Which binding signal did it give?
**A.** 0.551 RPM ratio (pull-down/input)

**Q.** How did the binding signal turn out when “GATGATTGTTCTCCCAGCTGATGAATTCATTCCGTCGAGTAAACAAATTTTCCTAATCTTTCTGTTCAAGCGCCATCTAC” was run?
**A.** 0.236 RPM ratio (pull-down/input)

**Q.** “GATGATTGTTCTCCCAGCTGATGAATTTCAGCATTCGAGTAAACAAATTTTCCTAATCTTTCTGTTCAAGCGCCATCTAC” was tested. Which binding signal did it give?
**A.** 4.99 RPM ratio (pull-down/input)

**Q.** With “GATGATTGTTCTCCCAGCTGATGAATTACGCATCTCGAGTAAACAAATTTTCCTAATCTTTCTGTTCAAGCGCCATCTAC” as the sequence, how does the binding signal read?
**A.** 7.33 RPM ratio (pull-down/input)

**Q.** “GATGATTGTTCTCCCAGCTGATGAATTACACATATCGAGTAAACAAATTTTCCTAATCTTTCTGTTCAAGCGCCATCTAC” was tested. Which binding signal did it give?
**A.** 0.87 RPM ratio (pull-down/input)

**Q.** “GATGATTGTTCTCCCAGCTGATGAATTGCATCCCTCGAGTAAACAAATTTTCCTAATCTTTCTGTTCAAGCGCCATCTAC” was tested. Which binding signal did it give?
**A.** 4.21 RPM ratio (pull-down/input)

**Q.** For “GATGATTGTTCTCCCAGCTGATGAATTACCACGCTCGAGTAAACAAATTTTCCTAATCTTTCTGTTCAAGCGCCATCTAC”, which binding signal is on record?
**A.** 0.466 RPM ratio (pull-down/input)

**Q.** With “GATGATTGTTCTCCCAGCTGATGAATTGGTGAGATCGAGTAAACAAATTTTCCTAATCTTTCTGTTCAAGCGCCATCTAC” as the sequence, how does the binding signal read?
**A.** 0.341 RPM ratio (pull-down/input)

**Q.** Which binding signal does the source give for “GATGATTGTTCTCCCAGCTGATGAATTGCGAATCTCGAGTAAACAAATTTTCCTAATCTTTCTGTTCAAGCGCCATCTAC” here?
**A.** 2.16 RPM ratio (pull-down/input)

**Q.** How did the binding signal turn out when “GATGATTGTTCTCCCAGCTGATGAATTGACACATTCGAGTAAACAAATTTTCCTAATCTTTCTGTTCAAGCGCCATCTAC” was run?
**A.** 0.772 RPM ratio (pull-down/input)

**Q.** With “GATGATTGTTCTCCCAGCTGATGAATTCGTTGTGTCGAGTAAACAAATTTTCCTAATCTTTCTGTTCAAGCGCCATCTAC” as the sequence, how does the binding signal read?
**A.** 5.69 RPM ratio (pull-down/input)

**Q.** Which binding signal does the source give for “GATGATTGTTCTCCCAGCTGATGAATTTTCGCATTCGAGTAAACAAATTTTCCTAATCTTTCTGTTCAAGCGCCATCTAC” here?
**A.** 6.27 RPM ratio (pull-down/input)

**Q.** With “GATGATTGTTCTCCCAGCTGATGAATTGTGCTGTTCGAGTAAACAAATTTTCCTAATCTTTCTGTTCAAGCGCCATCTAC” as the sequence, how does the binding signal read?
**A.** 3.6 RPM ratio (pull-down/input)

**Q.** With “GATGATTGTTCTCCCAGCTGATGAATTTTATATATCGAGTAAACAAATTTTCCTAATCTTTCTGTTCAAGCGCCATCTAC” as the sequence, how does the binding signal read?
**A.** 1.65 RPM ratio (pull-down/input)

**Q.** How did the binding signal turn out when “GATGATTGTTCTCCCAGCTGATGAATTGCAGAGTTCGAGTAAACAAATTTTCCTAATCTTTCTGTTCAAGCGCCATCTAC” was run?
**A.** 0.781 RPM ratio (pull-down/input)

**Q.** For “GATGATTGTTCTCCCAGCTGATGAATTTGCATTTTCGAGTAAACAAATTTTCCTAATCTTTCTGTTCAAGCGCCATCTAC”, which binding signal is on record?
**A.** 5.38 RPM ratio (pull-down/input)

**Q.** “GATGATTGTTCTCCCAGCTGATGAATTTCAGGGCTCGAGTAAACAAATTTTCCTAATCTTTCTGTTCAAGCGCCATCTAC” was tested. Which binding signal did it give?
**A.** 0.225 RPM ratio (pull-down/input)

**Q.** Which binding signal does the source give for “GATGATTGTTCTCCCAGCTGATGAATTGTTATTATCGAGTAAACAAATTTTCCTAATCTTTCTGTTCAAGCGCCATCTAC” here?
**A.** 5.54 RPM ratio (pull-down/input)

**Q.** For “GATGATTGTTCTCCCAGCTGATGAATTGTTAGATTCGAGTAAACAAATTTTCCTAATCTTTCTGTTCAAGCGCCATCTAC”, which binding signal is on record?
**A.** 0.635 RPM ratio (pull-down/input)
